Compound activity (PubChem BioAssay)
Rows were chosen to be rich in hits. Some 3.9% of all compounds tested hit in one or more screens of this group.
esBAF inh: Bmi1 luciferase reporter increase in mESCs, primary screen, esBAF inhibitor project, mouse ES cells, Bmi1 luciferase knock-in, single point; 24 h; 100% = twice the neutral-well signal; actives 2% (n = 350,000); reporter increase, % at 12.5 µM; in the data active means activation above about 40%; inconclusive means no clear call, values can overlap the other calls;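 further: a rise in the Bmi1 reporter signal indicates esBAF inhibition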
MITF act: activators of MITF-driven TRPM1 promoter reporter, primary screen, cell-based, SK-MEL-5, luciferase, single point | SK-MEL-5 TRPM1-promoter luciferase, 24 h; % of positive control, neutral wells = 0 | activation, % at 12.5 µM | actives 0.75% (n = 300,000) | AID 588334, 2011;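 active means mean activation of at least 80% with every replicate also reaching 80%; inconclusive means mean reaches 80% but some replicate falls short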
Wnt bcat act: Wnt/beta-catenin pathway activators, primary screen, cell-based, plate reader, single point; Wnt/beta-catenin reporter cell assay, activator; activation, % at 9.35 µM; actives 1.2% (n = 300,000); AID 743398, 2014; in the data active means activation above about 30%, passing the limit was not always enough; inconclusive means no clear call, values can overlap the other calls
HSF-1 act: HSF-1 activators, primary screen, NIH3T3-HGL cells, MG132 stress, luminescence, single point; NIH3T3-HGL HSF-1 luciferase reporter, 8 h; 100% = twice DMSO control signal; activation, % at 9 µM; actives 1.7% (n = 300,000); AID 504408, 2011;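 active means mean replicate activation of at least 50% with a set share of replicates each reaching 50%; inconclusive means only one of those two conditions met; inactive means mean below 50% and too few replicates reaching it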
HSF1 inhib: HSF1 inhibitors in luciferase reporter cells, primary screen, cell-based, NIH3T3, luminescence; activity change, negative = inhibition, % at 7.5 µM (by protocol); actives 0.77% (n = 300,000); NIH3T3-HGL HSE-luciferase, MG132-induced, luminescence 8 h; active compounds read low;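 active means more than half of replicate wells show activity change below -50%, luminescence cut by over half; inconclusive means some wells, but at most half, below -50%; inactive means no replicate well below -50%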;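 further: luciferase reports HSF-1 transcriptional activity via heat shock element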
Each line names hits and unclear results; the compound was inactive in the other large screens.

COc1ccc(OCC(=O)Nc2ccc3c(c2)nc(CCN2CCCCC2)n3C)cc1	HSF-1 act 63
CCCCc1ccc(/C=C2/C(=O)ON=C2c2ccccc2)s1	HSF-1 act 83 (no result: Wnt bcat act)
COc1ccc2oc(C(=O)OCC(=O)Nc3ccc(N4CCOCC4)cc3)c(C)c2c1	none (no result: esBAF inh)
Cc1cc(C)nc(-n2nc(C)c(Sc3ccc(F)cc3)c2N)n1	esBAF inh 137.4, HSF-1 act 62.2
Cc1ccc(/C=N/NC(=O)c2c[nH]c3ccccc23)s1	esBAF inh 59 (no result: Wnt bcat act)
Cc1ccc2nc(SCC(=O)Nc3cccc(S(=O)(=O)NC4=NCCCCC4)c3)[nH]c2c1	HSF-1 act 112 (no result: esBAF inh)
COc1ccc(NC(=O)c2csc(Cc3ccc(Cl)cc3)n2)cc1	none (no result: esBAF inh)
Cc1cccc(S(=O)(=O)N(C)C[C@@H]2OCc3cn(nn3)CCCC(=O)N([C@H](C)CO)C[C@@H]2C)c1	none (no result: MITF act, Wnt bcat act, HSF-1 act, HSF1 inhib)
C[C@@H]1CN([C@@H](C)CO)C(=O)c2cc(/C=C/c3ccccc3)cnc2O[C@H]1CN(C)S(=O)(=O)c1ccccc1	none (no result: MITF act, Wnt bcat act, HSF-1 act, HSF1 inhib)
CCNC(=O)C[C@H]1CC[C@H]2[C@@H](COC[C@@H](O)CN2C(=O)Nc2ccc(C(F)(F)F)cc2)O1	none (no result: MITF act, Wnt bcat act, HSF-1 act, HSF1 inhib)
CCN(CCNC(=O)CS(=O)(=O)Cc1nc(-c2cccc(OC)c2)oc1C)c1ccccc1	HSF-1 act 78 (no result: MITF act, Wnt bcat act)
COc1ccc(C(=O)c2sc(Nc3ccccc3)nc2N)cc1	none (no result: MITF act)
CCCNC(=O)N1C[C@@H]2[C@H](c3ccccc31)[C@@H](CO)N2Cc1cc(F)ccc1F	none (no result: MITF act, Wnt bcat act, HSF-1 act, HSF1 inhib)
C[C@@H]1CN([C@@H](C)CO)C(=O)c2cc(NC(=O)CCN3CCOCC3)ccc2O[C@H]1CN(C)Cc1ccc(C(F)(F)F)cc1	none (no result: MITF act, Wnt bcat act, HSF-1 act, HSF1 inhib)
CCC(=O)N1CCN(c2ccc(NC(=O)c3ccc([N+](=O)[O-])o3)cc2)CC1	HSF1 inhib -76 (no result: esBAF inh)
O=C(Nc1ccc2ccccc2c1)c1cccc(F)c1	esBAF inh 50, MITF act 123, Wnt bcat act 46, HSF-1 act 79
C=CCOc1ccc(/C(O)=C2/C(=O)C(=O)N(CCCn3ccnc3)C2c2cccs2)cc1 (stereo unspecified)	esBAF inh 44
CO[C@@H]1CN(C)C(=O)c2ccc(NC(=O)C3CC3)cc2OC[C@H](C)N(CC2CC2)C[C@H]1C	none (no result: MITF act, Wnt bcat act, HSF-1 act, HSF1 inhib)
O=C(CSC(=S)N1CCCCC1)Nc1nc(-c2ccccc2)c(-c2ccccc2)o1	none (no result: Wnt bcat act)
O=C(Nc1ccc2[nH]ncc2c1)c1cccc(F)c1	none (no result: MITF act)
O=C1C(C=NCCN2CCOCC2)=C(O)c2ccccc21	esBAF inh 51, Wnt bcat act 34
C[C@H]1CN([C@@H](C)CO)C(=O)c2cc(Br)cnc2O[C@@H]1CN(C)CC1CCOCC1	none (no result: MITF act, Wnt bcat act, HSF-1 act, HSF1 inhib)
CCOC(=O)c1ccc(N=c2sc(C(=O)OC)cc(=O)n2Cc2ccco2)cc1	HSF-1 act 107
Cc1ccc2c(Cl)c(C(=O)NCCc3ccccc3)sc2c1	MITF act 106, HSF-1 act 77 (no result: esBAF inh, Wnt bcat act)
CN(C)c1ccc(C2C3CCCc4ccccc4C3=NN2C)cc1 (stereo unspecified)	esBAF inh 47
CCC1CCCCN1C(=O)COC(=O)c1cc2ccccc2cc1O (stereo unspecified)	HSF-1 act 83 (no result: Wnt bcat act)
CCCNC(=O)Nc1ccc2c(c1)C(=O)N(C)C[C@H](OC)[C@H](C)CN(Cc1cccnc1)[C@H](C)CO2	none (no result: MITF act, Wnt bcat act, HSF-1 act, HSF1 inhib)
CC(=O)n1c2c(c3ccccc31)OC(N)=C(C#N)C2c1cccc(Cl)c1Cl (stereo unspecified)	HSF-1 act 74
Cc1cc(NC(=O)COc2ccc(C)c(C)c2)no1	MITF act 90
COc1ccc(NC(=O)Nc2ccc3c(c2)C(=O)N([C@@H](C)CO)C[C@H](C)[C@H](CN(C)Cc2ccc(Oc4ccccc4)cc2)O3)cc1	none (no result: MITF act, Wnt bcat act, HSF-1 act, HSF1 inhib)
C[C@H](CO)N1C[C@H](C)[C@@H](CN(C)Cc2ccccc2)OCCCC[C@H](C)Oc2ccc(NS(=O)(=O)c3cn(C)cn3)cc2C1=O	none (no result: MITF act, Wnt bcat act, HSF-1 act, HSF1 inhib)
O=C1S/C(=C/c2ccc(N3CCOCC3)o2)C(=O)N1Cc1ccc(F)cc1	HSF-1 act 155 (no result: esBAF inh, MITF act)
O=C(NCCc1ccccc1F)c1cccc2cccnc12	esBAF inh 66
O=[N+]([O-])c1cnc(Sc2ccncn2)s1	HSF1 inhib -67 (no result: esBAF inh, MITF act, HSF-1 act)
O=C(OCCc1ccccc1)c1cc(O)c(O)c(O)c1	Wnt bcat act 51
CCCNC(=O)N(C)C[C@@H]1Oc2ncc(C#CCC3CCCC3)cc2C(=O)N([C@@H](C)CO)C[C@H]1C	none (no result: MITF act, Wnt bcat act, HSF-1 act, HSF1 inhib)
N#C[C@@H]1[C@H](c2ccc(C#CCC3CCCC3)cc2)[C@H](CO)N1C(=O)CN1CCOCC1	none (no result: MITF act, Wnt bcat act, HSF-1 act, HSF1 inhib)
CC(=O)c1cccc(OCc2cc(C(=O)N(C)C(C)c3ccccn3)no2)c1 (stereo unspecified)	none
COc1ccc(CNC(=O)N(C)C[C@@H]2OCc3ccccc3-c3c(n(C)c4ccccc34)C(=O)N([C@@H](C)CO)C[C@H]2C)cc1	none (no result: MITF act, Wnt bcat act, HSF-1 act, HSF1 inhib)
Cc1cccc(CS(=O)(=O)c2nnc([C@H](Cc3ccccc3)NC(=O)OC(C)(C)C)o2)c1	HSF1 inhib -68 (no result: Wnt bcat act)
O=C(c1cc(COc2ccc(-n3cncn3)cc2)on1)N1CCCC1	none
COC(=O)C[C@H]1C=C[C@@H](NC(=O)c2ccccc2)[C@H](CO)O1	none (no result: MITF act, Wnt bcat act, HSF-1 act, HSF1 inhib)
O=C(Nc1ccccc1)C(=O)Nc1ccc2c(c1)N(C(=O)C1CC1)CCC2	MITF act 92, Wnt bcat act 42 (no result: esBAF inh)
CC(C)(C)N1CC(COc2ccccc2)OC1=O (stereo unspecified)	esBAF inh 62 (no result: MITF act)
Cc1ccc(C(=O)Nc2ncc(Cc3ccc(F)cc3)s2)o1	MITF act 143.6, Wnt bcat act 65.3, HSF-1 act 68.1
O=C(c1ccccn1)N1CC[C@@H]2[C@@H](CO)Nc3ccc(-c4ccccc4F)cc3[C@@H]21	none (no result: MITF act, Wnt bcat act, HSF-1 act, HSF1 inhib)
Cc1ccc(C(=O)CCNc2ccc(Br)cc2)o1	none
C[C@@H]1CN([C@@H](C)CO)C(=O)c2c(c3ccccc3n2C)-c2ccccc2CO[C@H]1CN(C)S(=O)(=O)c1cccc(C#N)c1	none (no result: MITF act, Wnt bcat act, HSF-1 act, HSF1 inhib)
N#C/C(=C/c1cccc(C(F)(F)F)c1)c1nc(CCN2C(=O)c3ccccc3C2=O)cs1	HSF1 inhib -58.5 (no result: MITF act, Wnt bcat act)
C[C@@H]1CCCCO[C@@H](CN(C)C(=O)Nc2ccc(F)cc2)[C@H](C)CN([C@H](C)CO)C(=O)c2cc(NS(C)(=O)=O)ccc2O1	none (no result: MITF act, Wnt bcat act, HSF-1 act, HSF1 inhib)
COc1cc2sc3ccc(C#CC4(O)CCCCC4)cc3c(=O)c2cc1OC	HSF1 inhib -59
CC1=NNC(=O)C1C(c1ccccc1)C1C(=O)NN=C1C (stereo unspecified)	HSF-1 act 128 (no result: esBAF inh, MITF act, Wnt bcat act)
CCNC(=O)[C@@H]1[C@@H](CO)[C@@H]2Cn3c(ccc(C4=CCCCC4)c3=O)[C@@H]2N1Cc1ccccc1	none (no result: MITF act, Wnt bcat act, HSF-1 act, HSF1 inhib)
CC(C)(C)NC(=O)C(c1cc2ccccc2o1)n1c(=O)c(-c2ccco2)nc2ccccc21 (stereo unspecified)	none (no result: esBAF inh, MITF act, HSF-1 act, HSF1 inhib)
